Records with an inconclusive call do not appear. Where a call stands in place of a potency, no number is given. The source made the active and inactive calls. Calls come from the whole dose curve; as a rule, active = well fitted curve in the direction sought with a large enough effect; inconclusive = small, poorly fitted or top-dose-only effect, or another doubt; inactive = no such curve, though single readings can be large; an effect the other way counts as inactive or inconclusive.
Potency is the fitted concentration of half-maximal effect.

Chain of Cytochrome P450 3A4 (Homo sapiens) (P08684 whole entry, looked up): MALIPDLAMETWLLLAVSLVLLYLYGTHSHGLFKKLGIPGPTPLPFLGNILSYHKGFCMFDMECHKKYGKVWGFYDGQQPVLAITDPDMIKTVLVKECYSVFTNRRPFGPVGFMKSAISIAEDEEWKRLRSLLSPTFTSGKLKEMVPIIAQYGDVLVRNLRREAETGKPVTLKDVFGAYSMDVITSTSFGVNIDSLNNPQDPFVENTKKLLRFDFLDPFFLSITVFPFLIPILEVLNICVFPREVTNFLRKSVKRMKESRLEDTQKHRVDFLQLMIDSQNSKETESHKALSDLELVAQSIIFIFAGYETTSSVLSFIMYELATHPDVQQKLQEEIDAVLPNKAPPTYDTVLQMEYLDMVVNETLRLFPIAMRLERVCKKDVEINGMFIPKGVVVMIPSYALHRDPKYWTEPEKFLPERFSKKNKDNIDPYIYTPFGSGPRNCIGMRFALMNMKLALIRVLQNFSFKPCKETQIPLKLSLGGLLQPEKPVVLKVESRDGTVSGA

For the first assay, the target named is Cytochrome P450 3A4 (Homo sapiens) (UniProt P08684). Briefly: qHTS Assay for Inhibitors and Substrates of Cytochrome P450 3A4 (AID 884). Note: nearly all actives have a fitted effect of over 50% in size. As to conditions: recombinant CYP3A4, Luciferin-PPXE luminescence; series mostly up to 57.1 µM. Put shortly:
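20 nM human CYP3A4 with 25 uM Luciferin-PPXE (at KM) in 200 mM KPO4, preincubated 10 min with compound; NADPH regeneration started a 60 min RT reaction. Luciferin detected by luminescence, normalized to 57 uM ketoconazole as full inhibition.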
Background: Quantitative high-throughput screening tests each substance at several concentrations.
Take `Cn1c(=O)c(-c2ccc(Cl)cc2)nc2cnc(Oc3ccccc3)nc21`: the Potency result is “inactive”.

For `O=S(=O)(c1ccccc1)N1CCC[C@@]2(CCN(C(c3ccccc3)c3ccccc3)C2)C1`, the Potency is 3.16 µM (active).

`COc1ccc(CNc2nc(-c3ccccc3CN(C)C)nc3ccccc23)c(OC)c1`: the Potency is 7.94 µM (active).

For the molecule `COc1ccccc1CNc1cc(-c2cccc(NS(C)(=O)=O)c2)ncn1`, the Potency was 5.01 µM (active).

For the molecule `O=C(c1csnn1)N1CCC2(CCCN(c3ccc(-c4ccccc4)cc3)C2)CC1`, the Potency is 7.94 µM (active).

`Cn1c(=O)c(-c2ccccc2)nc2cnc(Oc3ccccc3)nc21`: the Potency entry was “inactive”.

On to `O=C(c1ccco1)N1CCC2(CC1)CCN(c1ccccn1)CC2`, for which the Potency entry is “inactive”.

In the case of `COc1ccc(Oc2ncc3nc(-c4cccs4)c(=O)n(Cc4cccc(OC)c4)c3n2)cc1`, the Potency was 3.98 µM (active).

Consider `O=C(c1cccc(F)c1)N1CCC2(CC1)CCN(c1ccccn1)CC2`, for which the Potency entry is “inactive”.

In the case of `Cc1cccc(CNc2cc(-c3ccc(N(C)C)cc3)ncn2)c1`, the Potency is 6.31 µM (active).

With `O=C(Oc1ccccc1)N1CCC2(CC1)CCN(c1ccccn1)CC2`, the Potency result was “inactive”.

For a further assay the target is unchanged. Nature of the assay: qHTS Assay for Activators of Cytochrome P450 3A4 (AID 885). Note: nearly all actives have a fitted effect of over 65% in size. The note with it: recombinant CYP3A4, Luciferin-PPXE luminescence, 60 min; series mostly up to 57.1 µM. The gist of the method: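 Steps: enzyme/substrate mix dispensed; compound added, 10 min RT; NADPH regeneration solution added, 60 min RT; luciferin detection buffer stops reaction; 20 min later luminescence measured.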
Regarding `COc1cccc(Cn2c(=O)c(-c3cccs3)nc3cnc(N4CCN(C)CC4)nc32)c1`, the Potency result is “inactive”.

For `Cn1c(=O)c(-c2ccc(Cl)cc2)nc2cnc(Oc3ccccc3)nc21`, the Potency is 20 µM (active).

With `O=C(c1ccncc1)N1CCC2(CC1)CN(c1ccc(-c3ccccc3)cc1)C2`, the Potency result was “inactive”.

Consider `N#Cc1ccc(CN2CC3(CCN(C(=O)c4ccncc4)CC3)C2)cc1`, for which the Potency entry was “inactive”.

Take `COCCn1c(=O)c(-c2ccc(OC)cc2)nc2cnc(Oc3cccc(Cl)c3)nc21`: the Potency entry was “inactive”.

`COc1ccc(-c2nc3cnc(N4CCN(C)CC4)nc3n(CCC#N)c2=O)cc1`: the Potency entry is “inactive”.

In the case of `O=S(=O)(c1ccccc1)N1CCC2(CCN(c3ncccn3)CC2)CC1`, the Potency entry is “inactive”.

For `O=S(=O)(c1ccccc1)N1CCC[C@@]2(CCN(C(c3ccccc3)c3ccccc3)C2)C1`, the Potency result was “inactive”.

For `COc1ccc(C(=O)N2CCC3(CCCN(Cc4nccs4)C3)CC2)cc1`, the Potency entry is “inactive”.

For `COc1ccc(CNc2nc(-c3ccccc3CN(C)C)nc3ccccc23)c(OC)c1`, the Potency result is “inactive”.

For `Cn1c(=O)cnc2cnc(Nc3ccccc3)nc21`, the Potency result was “inactive”.

On to `O=C(Oc1ccccc1)N1CCC2(CCCN(c3cccc(-c4ccccc4)c3)C2)CC1`, for which the Potency result is “inactive”.

For `COc1ccccc1CNc1cc(-c2cccc(NS(C)(=O)=O)c2)ncn1`, the Potency entry is “inactive”.

For the molecule `O=C(c1csnn1)N1CCC2(CCCN(c3ccc(-c4ccccc4)cc3)C2)CC1`, the Potency result was “inactive”.

On to `COc1ccc(Oc2ncc3nc(-c4cccs4)c(=O)n(Cc4cccc(OC)c4)c3n2)cc1`, for which the Potency entry was “inactive”.

Take `O=C(c1cccc(F)c1)N1CCC2(CC1)CCN(c1ccccn1)CC2`: the Potency was 3.16 µM (active).

Turning to `Cc1cccc(CNc2cc(-c3ccc(N(C)C)cc3)ncn2)c1`, the Potency entry is “inactive”.

The record behind these values is PubChem BioAssay (NCATS).
